According to publication PMC5540273 (PLoS ONE, 2017):

System: CHEK2
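Further: kd values determined as follow-up on hits from a single-replicate KINOMEscan panel screen.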

Structure (SMILES) | Kd [nM]
COc1ccc(Nc2nccc(NCCNC(=O)Nc3cc(C)ccc3C)n2)cc1 [GSK1379899] | > 10000
CC(C)c1cc(-c2ccc3c(N)n[nH]c3c2)nc(N)n1 [GSK2250882] | 320
CNc1cc(-c2ccc3c(N)n[nH]c3c2)nc(N)n1 [GSK2224810] | 2000
